# Reference: PubChem BioAssay (NCATS)
# Several values for one entry are separate records, joined by “and”; a condition that tells them apart may be missing. Equal values may be shown once. Values without a mark were called inactive. Results filed as inconclusive are left out. A call without a number means that no potency is given here. Activity calls are given as the source filed them. Unless noted, the call rests on the fitted dose curve; in most records, active means well fitted curve in the direction sought with a large enough effect; inconclusive means small, poorly fitted or top-dose-only effect, or another doubt; inactive means no such curve, though single readings can be large; an effect the other way counts as inactive or inconclusive.
# Tests used:
# C33A = test: Primary qHTS to identify gynecologic anti-cancer compounds using libraries of approved drugs and bioactive compounds (AID 1345084); conditions: Gynecologic cancer cell panel viability, ATPlite luminescence, 48 h; series mostly up to 57.5 µM; further: nearly all actives have a fitted effect of over 55% in size
# In short: (§1)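 In this quantitative HTS, cell killing is estimated from loss of ATP-dependent luciferase light. Cells see five compound concentrations over a 48 h exposure.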
# CAOV3 = test: as above; conditions: Gynecologic cancer cell panel viability, ATPlite luminescence, 48 h; series mostly up to 57.5 µM
# In short: as §1
# CASKI = test: as above; conditions: Gynecologic cancer cell panel viability, ATPlite luminescence, 48 h; series mostly up to 57.5 µM
# In short: as §1
# Es-2 = test: as above; conditions: Gynecologic cancer cell panel viability, ATPlite luminescence, 48 h; series mostly up to 57.5 µM
# In short: as §1
# HeLa = test: as above; conditions: Gynecologic cancer cell panel viability, ATPlite luminescence, 48 h; series mostly up to 57.5 µM
# In short: as §1
# Hek293T = test: as above; conditions: Gynecologic cancer cell panel viability, ATPlite luminescence, 48 h, control line for the selectivity index; series mostly up to 57.5 µM
# In short: as §1
# JEG-3 = test: as above; conditions: Gynecologic cancer cell panel viability, ATPlite luminescence, 48 h; series mostly up to 57.5 µM
# In short: as §1
# OV90 = test: as above; conditions: Gynecologic cancer cell panel viability, ATPlite luminescence, 48 h; series mostly up to 57.5 µM
# In short: as §1
# PA-1 = test: as above; conditions: Gynecologic cancer cell panel viability, ATPlite luminescence, 48 h; series mostly up to 57.5 µM
# In short: as §1
# SKOV3 = test: as above; conditions: Gynecologic cancer cell panel viability, ATPlite luminescence, 48 h; series mostly up to 57.5 µM
# In short: as §1
# Tov-21-G = test: as above; conditions: Gynecologic cancer cell panel viability, ATPlite luminescence, 48 h; series mostly up to 57.5 µM
# In short: as §1
# Tov112D = test: as above; conditions: Gynecologic cancer cell panel viability, ATPlite luminescence, 48 h; series mostly up to 57.5 µM
# In short: as §1
# [1] = Drug repurposing screens with cells derived from glioblastoma tumor samples (AID 1345199); conditions: GBM patient neurospheres viability, ATP luminescence, 48 h; further: nearly all actives have a fitted effect of over 40% in size; further: potency means the concentration at half of the fitted maximal effect
# In short: (§2)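 Primary testing used CD133+ neurospheres from four GBM patients, seven concentrations, 48 h exposure and ATP-based viability; confirmation added three slower-growing patient lines.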
# astro = test: as above; conditions: viability, ATP luminescence, 48 h; series mostly up to 45.9 µM
# In short: as §2
# [2] = biological target: Nuclear receptor subfamily 1 group I member 2 (Rattus norvegicus) (UniProt Q9R1A7); test: qHTS assay for small molecule activators of the rat pregnane X receptor (rPXR) signaling pathway (AID 651751; call rule not given here); conditions: rPXR reporter cells, luciferase (One-Glo), 24 h
# [3] = qHTS assay for small molecule activators of the human pregnane X receptor (PXR) signaling pathway (AID 720659; call rule not given here)
# [4] = qHTS assay to identify inhibitors of the type 1 interferon - major histocompatibility complex class I in skeletal muscle: Counter screen cell viability and HiBit confirmation (AID 1347412); conditions: iHSKM muscle cells + IFN-b, HiBiT or CellTiter-Glo, 24 h; Viability, at 45.9 µM (top of the series); further: nearly all actives have a fitted effect of over 60% in size
# In short: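 After 24 h with human IFN-beta (4 ng/ml) and compound titrations (top 46 uM final, 1:3, 12 points), HLA-B HiBit myoblasts were lysed for either Nano-Glo HiBiT luminescence or CellTiter Glo viability on paired plates.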
# [5] = at 45.9 µM (top of the series), tumour line B
# [6] = at 45.9 µM (top of the series), tumour line D
# [7] = at 46 µM (top of the series), tumour line A
# [8] = at 46.1 µM (top of the series), tumour line C
# Nuclear receptor subfamily 1 group I member 2 (Rattus norvegicus), sequence (Q9R1A7 whole entry, looked up): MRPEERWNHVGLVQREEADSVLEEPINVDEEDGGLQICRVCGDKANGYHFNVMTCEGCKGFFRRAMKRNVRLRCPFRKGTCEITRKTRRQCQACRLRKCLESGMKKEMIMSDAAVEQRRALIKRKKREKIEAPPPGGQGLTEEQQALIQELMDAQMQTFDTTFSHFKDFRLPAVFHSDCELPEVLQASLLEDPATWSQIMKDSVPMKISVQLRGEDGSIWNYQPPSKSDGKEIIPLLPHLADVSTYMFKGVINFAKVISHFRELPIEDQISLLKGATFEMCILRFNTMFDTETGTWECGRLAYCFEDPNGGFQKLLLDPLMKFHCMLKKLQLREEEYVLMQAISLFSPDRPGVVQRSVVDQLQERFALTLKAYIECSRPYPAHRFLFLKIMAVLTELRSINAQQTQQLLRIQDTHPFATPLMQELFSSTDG
smiles,measurement,setting,value
CN[C@@H]1[C@@H](O)[C@@H](O[C@@H]2[C@H](O)[C@H](O[C@H]3OC(CN)=CC[C@H]3N)[C@@H](N)C[C@H]2N)OCC1(C)O (some centres not stated),outcome,C33A,inactive
same,outcome,CAOV3,inactive
same,outcome,CASKI,inactive
same,outcome,Es-2,inactive
same,outcome,HeLa,inactive
same,outcome,Hek293T,inactive
same,outcome,JEG-3,inactive
same,Potency,OV90,inactive
same,outcome,PA-1,inactive
same,outcome,SKOV3,inactive
same,outcome,Tov-21-G,inactive
same,outcome,Tov112D,inactive
same,"activity, negative = cell killing",[1]; [5],-0.265%
same,"activity, negative = cell killing",[1]; [6],7.79%
same,"activity, negative = cell killing",[1]; [7],-24.3%
same,"activity, negative = cell killing",[1]; [8],-7.7%
same,outcome,astro,inactive
CC(=O)N[C@H]1[C@H]([C@H](O)[C@H](O)CO)OC(C(=O)O)=C[C@@H]1N=C(N)N,outcome,C33A,inactive
same,outcome,CAOV3,inactive
same,outcome,CASKI,inactive
same,outcome,Es-2,inactive
same,outcome,HeLa,inactive
same,outcome,Hek293T,inactive
same,outcome,JEG-3,inactive
same,Potency,OV90,inactive
same,outcome,PA-1,inactive
same,outcome,SKOV3,inactive
same,outcome,Tov-21-G,inactive
same,outcome,Tov112D,inactive
same,"activity, negative = cell killing",[1]; [5],-18.7%
same,"activity, negative = cell killing",[1]; [6],-2.37%
same,"activity, negative = cell killing",[1]; [7],-22.1%
same,"activity, negative = cell killing",[1]; [8],-20.3%
same,outcome,astro,inactive
CC(=O)Nc1ccccc1,outcome,C33A,inactive
same,outcome,CAOV3,inactive
same,outcome,CASKI,inactive
same,outcome,Es-2,inactive
same,outcome,HeLa,inactive
same,outcome,Hek293T,inactive
same,outcome,JEG-3,inactive
same,Potency,OV90,inactive
same,outcome,PA-1,inactive
same,outcome,SKOV3,inactive
same,outcome,Tov-21-G,inactive
same,outcome,Tov112D,inactive
same,"activity, negative = cell killing",[1]; [5],-6.03%
same,"activity, negative = cell killing",[1]; [6],-14.5%
same,"activity, negative = cell killing",[1]; [7],-21.5%
same,"activity, negative = cell killing",[1]; [8],6.02%
same,outcome,astro,inactive
same,max response,[2],2.33%
same,outcome,[3],inactive
CCN(CC)C(=O)c1cccc(C)c1,outcome,C33A,inactive
same,outcome,CAOV3,inactive
same,outcome,CASKI,inactive
same,outcome,Es-2,inactive
same,outcome,HeLa,inactive
same,outcome,Hek293T,inactive
same,outcome,JEG-3,inactive
same,Potency,OV90,inactive
same,outcome,PA-1,inactive
same,outcome,SKOV3,inactive
same,outcome,Tov-21-G,inactive
same,outcome,Tov112D,inactive
same,"activity, negative = cell killing",[1]; [5],-13.5%
same,"activity, negative = cell killing",[1]; [6],-4.13%
same,"activity, negative = cell killing",[1]; [7],-18.8%
same,"activity, negative = cell killing",[1]; [8],-13.4%
same,outcome,astro,inactive
same,max response,[2],1.44% and 0.626%
same,outcome,[3],inactive
CC(=O)N[C@@H](CC(C)C)C(=O)O,outcome,C33A,inactive
same,outcome,CAOV3,inactive
same,outcome,CASKI,inactive
same,outcome,Es-2,inactive
same,outcome,HeLa,inactive
same,outcome,Hek293T,inactive
same,outcome,JEG-3,inactive
same,Potency,OV90,inactive
same,outcome,PA-1,inactive
same,outcome,SKOV3,inactive
same,outcome,Tov-21-G,inactive
same,outcome,Tov112D,inactive
same,"activity, negative = cell killing",[1]; [5],-11.1%
same,"activity, negative = cell killing",[1]; [6],-9.62%
same,"activity, negative = cell killing",[1]; [7],-21.1%
same,"activity, negative = cell killing",[1]; [8],-11.2%
same,outcome,astro,inactive
CNc1c2c(nn1C)CCCC2,outcome,C33A,inactive
same,outcome,CAOV3,inactive
same,outcome,CASKI,inactive
same,outcome,Es-2,inactive
same,outcome,HeLa,inactive
same,outcome,Hek293T,inactive
same,outcome,JEG-3,inactive
same,Potency,OV90,inactive
same,outcome,PA-1,inactive
same,outcome,SKOV3,inactive
same,outcome,Tov-21-G,inactive
same,outcome,Tov112D,inactive
same,"activity, negative = cell killing",[1]; [5],-7.34%
same,"activity, negative = cell killing",[1]; [6],-0.633%
same,"activity, negative = cell killing",[1]; [7],-5.91%
same,"activity, negative = cell killing",[1]; [8],-14.3%
same,outcome,astro,inactive
C[C@@H]1O[C@@H](OC[C@H]2O[C@@H](Oc3c(-c4ccc(O)c(O)c4)oc4cc(O)cc(O)c4c3=O)[C@H](O)[C@@H](O)[C@@H]2O)[C@H](O)[C@H](O)[C@H]1O,outcome,C33A,inactive
same,outcome,CAOV3,inactive
same,outcome,CASKI,inactive
same,outcome,Es-2,inactive
same,outcome,HeLa,inactive
same,outcome,Hek293T,inactive
same,outcome,JEG-3,inactive
same,Potency,OV90,inactive
same,outcome,PA-1,inactive
same,outcome,SKOV3,inactive
same,outcome,Tov-21-G,inactive
same,outcome,Tov112D,inactive
same,"activity, negative = cell killing",[1]; [5],-2.66%
same,"activity, negative = cell killing",[1]; [6],3.42%
same,"activity, negative = cell killing",[1]; [7],-16.5%
same,"activity, negative = cell killing",[1]; [8],-1.98%
same,outcome,astro,inactive
Nc1ccncc1N,outcome,C33A,inactive
same,outcome,CAOV3,inactive
same,outcome,CASKI,inactive
same,outcome,Es-2,inactive
same,outcome,HeLa,inactive
same,outcome,Hek293T,inactive
same,outcome,JEG-3,inactive
same,Potency,OV90,inactive
same,outcome,PA-1,inactive
same,outcome,SKOV3,inactive
same,outcome,Tov-21-G,inactive
same,outcome,Tov112D,inactive
same,"activity, negative = cell killing",[1]; [5],-7.35%
same,"activity, negative = cell killing",[1]; [6],-6.96%
same,"activity, negative = cell killing",[1]; [7],-18.3%
same,"activity, negative = cell killing",[1]; [8],-14.3%
same,outcome,astro,inactive
CCCCOC(=O)c1ccc(N)cc1,outcome,C33A,inactive
same,outcome,CAOV3,inactive
same,outcome,CASKI,inactive
same,outcome,Es-2,inactive
same,outcome,HeLa,inactive
same,outcome,Hek293T,inactive
same,outcome,JEG-3,inactive
same,Potency,OV90,inactive
same,outcome,PA-1,inactive
same,outcome,SKOV3,inactive
same,outcome,Tov-21-G,inactive
same,outcome,Tov112D,inactive
same,"activity, negative = cell killing",[1]; [6],-24.9%
same,Potency,[1]; tumour line A,11.2 µM (active)
same,Potency,[1]; tumour line B,12.6 µM (active)
same,Potency,[1]; tumour line C,16.4 µM (active)
same,outcome,astro,inactive
same,outcome,[4],inactive
same,max response,[2],15.7%
C=CCSCC1Nc2cc(Cl)c(S(N)(=O)=O)cc2S(=O)(=O)N1 (configuration not stated),outcome,C33A,inactive
same,outcome,CAOV3,inactive
same,outcome,CASKI,inactive
same,outcome,Es-2,inactive
same,outcome,HeLa,inactive
same,outcome,Hek293T,inactive
same,outcome,JEG-3,inactive
same,Potency,OV90,inactive
same,outcome,PA-1,inactive
same,outcome,SKOV3,inactive
same,outcome,Tov-21-G,inactive
same,outcome,Tov112D,inactive
same,"activity, negative = cell killing",[1]; [5],-4.84%
same,"activity, negative = cell killing",[1]; [6],-16.7%
same,"activity, negative = cell killing",[1]; [7],-17.1%
same,"activity, negative = cell killing",[1]; [8],-16.4%
same,outcome,astro,inactive
O=C(/C=C/c1ccccc1)OCc1ccccc1,outcome,C33A,inactive
same,outcome,CAOV3,inactive
same,outcome,CASKI,inactive
same,outcome,Es-2,inactive
same,outcome,HeLa,inactive
same,outcome,Hek293T,inactive
same,outcome,JEG-3,inactive
same,Potency,OV90,inactive
same,outcome,PA-1,inactive
same,outcome,SKOV3,inactive
same,outcome,Tov-21-G,inactive
same,outcome,Tov112D,inactive
same,"activity, negative = cell killing",[1]; [5],-5.75%
same,"activity, negative = cell killing",[1]; [6],-8.15%
same,"activity, negative = cell killing",[1]; [7],-17.7%
same,"activity, negative = cell killing",[1]; [8],-14.4%
same,outcome,astro,inactive
O=C1C(c2[nH]c3ccccc3c2O)=Nc2ccccc21,outcome,C33A,inactive
same,outcome,CAOV3,inactive
same,outcome,CASKI,inactive
same,outcome,Es-2,inactive
same,outcome,HeLa,inactive
same,outcome,Hek293T,inactive
same,outcome,JEG-3,inactive
same,Potency,OV90,inactive
same,outcome,PA-1,inactive
same,outcome,SKOV3,inactive
same,outcome,Tov-21-G,inactive
same,outcome,Tov112D,inactive
same,"activity, negative = cell killing",[1]; [5],-10%
same,"activity, negative = cell killing",[1]; [6],-9.74%
same,"activity, negative = cell killing",[1]; [7],-34.1%
same,"activity, negative = cell killing",[1]; [8],-13.3%
same,outcome,astro,inactive
same,max response,[2],2.85%
same,outcome,[3],inactive
